Max activation data for 53 molecules are collected here from PubChem BioAssay AID652048 (National Center for Advancing Translational Sciences (NCATS), 2013).

Several values for one entry are separate records, joined by “and”; a condition that tells them apart may be missing. Identical values can stand only once. Hit rate of the full screen: of about 410,000 compounds, about 2,400 (0.59%) were called active. Cut-off read from the data, not from the text of the source: active = max activation above about 30%; inactive = the rest. Only a selection was taken, and actives are over-represented in it overall. Where a structure was tested more than once in an assay, its records may differ in their call.

The target in this test is D(3) dopamine receptor (Homo sapiens) (UniProt P35462). Put plainly: qHTS of D3 Dopamine Receptor Agonist: qHTS. Note: 0% is about no effect. Conditions: D3R DiscoveRx beta-arrestin cells, luminescence, 90 min; stronger effect = higher value. In a few lines: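 Cells at 1500/well, incubated overnight, then treated with pinned compounds (dopamine as control) for 90 min at 37 degrees C. DiscoveRx reagent added for 30 - 60 minutes at room temperature; luminescence read.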
Sequence of D(3) dopamine receptor (Homo sapiens) (P35462 whole entry, looked up): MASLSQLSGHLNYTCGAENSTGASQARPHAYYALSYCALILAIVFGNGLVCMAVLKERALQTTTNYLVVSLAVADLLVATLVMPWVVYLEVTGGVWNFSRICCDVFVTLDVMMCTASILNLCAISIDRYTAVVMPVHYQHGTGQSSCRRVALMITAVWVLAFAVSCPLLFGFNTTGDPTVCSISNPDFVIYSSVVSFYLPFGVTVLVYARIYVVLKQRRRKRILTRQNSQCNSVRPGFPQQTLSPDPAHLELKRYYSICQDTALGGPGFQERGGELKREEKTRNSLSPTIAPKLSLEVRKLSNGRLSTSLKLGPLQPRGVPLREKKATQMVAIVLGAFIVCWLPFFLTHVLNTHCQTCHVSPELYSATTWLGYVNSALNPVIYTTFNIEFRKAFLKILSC
(qHTS replaces the single test concentration by a dilution series.)
Turning to `Nc1ccccc1SC(C[N+](=O)[O-])c1ccccc1` (stereo not drawn), the max activation was 0.396% (inactive). Under `O=S(O)CNc1ccc(S(=O)(=O)c2ccc(NCS(=O)O)cc2)cc1` stands -10.5% (inactive); under `O=C(CSc1nc(O)c(Cc2ccccc2)c(=O)[nH]1)Nc1nc2c(s1)CCCC2`, 3.59% (inactive); under `CC(C)(C)C(=O)OCc1nc(-c2ccc(O)c(O)c2)cs1`, 117% (active). Consider `N#CCSc1nc2ccc(N3CCOCC3)cc2c(=O)n1CCc1ccccc1`, for which the max activation was 3.32% (inactive). Under `Cc1ccc(-c2nn(-c3ccccc3)cc2/C=C/C(=O)Nc2cccc(S(N)(=O)=O)c2)cc1` stands 38.3% (active). Under `CCCCC(CC)CNC(=O)C1CCN(S(=O)(=O)c2cccc3nsnc23)CC1` (stereo not drawn) stands -12.4% (inactive); under `COc1ccc(NC(=O)c2sc3nc(-c4cc5cccc(OC)c5oc4=O)[nH]c(=O)c3c2C)cc1`, -8.2% (inactive); under `CCc1ccc(NC(=O)CN2CCC(C(=O)c3ccc(OC)cc3)CC2)cc1`, -15.3% (inactive). Take `CCOc1ccc(S(=O)(=O)c2cn(Cc3ccccc3)c3ccc(OCC)cc3c2=O)cc1`: the max activation is 6.37% (inactive). Consider `COc1cc(CNCCSc2nnnn2C)ccc1OCc1c(F)cccc1Cl`, for which the max activation was -12.1% (inactive). Under `Cc1cccc(NC(=O)Cn2c(=O)n(CCC(C)C)c(=O)c3cccnc32)c1` stands -14.3% (inactive); under `CC1CCCCN1CC(=O)N1CCCc2c1c(=O)oc1ccc(OCc3ccccc3)cc21` (stereo not drawn), -16.2% (inactive).

Regarding `CN1CC(O)c2cc(N=NC(N)=O)c(O)cc21` (stereo not drawn), the max activation is -13% (inactive). Then `Cc1ccc2c(=O)c(C(=O)c3ccc(F)cc3)cn(CC(=O)NC3CCCCC3)c2n1`, with -2.6% (inactive); and `CC(C)(C)OC(=O)N1CCC(c2c(C(=O)NCCc3ccsc3)cnn2-c2ccc(F)cc2F)CC1`, with 6.51% (inactive); and `CN(CC(=O)Nc1ccccc1F)S(=O)(=O)c1ccc2c(c1)c(=O)n(C)c(=O)n2C`, with 47.6% (active). Under `Cc1ccccc1OCC(O)CN1CCN(c2ccccn2)CC1` (stereo not drawn) stands 41.3% (active); under `CC(C)C1C2=C(CC(C)(C)CC2=O)ON1c1ccccc1` (stereo not drawn), -2.83% (inactive); under `CCOc1ccc(/C=C/C(=O)OCC(=O)c2ccccc2OC)cc1OC`, 3.52% (inactive). Under `CCOC(=O)C1CCN(S(=O)(=O)c2c(C)noc2C)CC1` stands -8.75% (inactive); under `Cc1cccc(N2CCN(C(=O)c3ccc4c(c3)CCN4S(=O)(=O)c3ccccc3)CC2)c1C`, -0.325% (inactive).

On to `CCC(=O)N1CCc2cc(S(=O)(=O)NC(Cc3ccccc3)C(=O)NCc3ccc(C)cc3)ccc21` (stereo not drawn), for which the max activation was 3.11% (inactive). As for `COc1cc(/C=C2\Oc3ccc(C#Cc4ccc(O)cc4)cc3C2=O)cc(OC)c1`, the max activation is 15.9% (inactive).

For the molecule `CCC(=O)N1c2ccccc2CC1C(=O)N1CCN(c2ccccc2)CC1` (stereo not drawn), the max activation was 0.179% (inactive). Under `O=C(CCSCc1ccccc1F)N1CCN(c2ccc(Cl)cc2)CC1` stands 57.2% (active); under `Cc1cccc(N2CCN(S(=O)(=O)c3ccc4[nH]c5c(c4c3)CCCCC5)CC2)c1C`, -5.55% (inactive). Then `Cc1cccc(N2CCN(C(=O)CCn3c(=O)c4cccn4c4cccnc43)CC2C)c1` (stereo not drawn), with 14.9% (inactive). Then `CC1(C)S[C@@H]2[C@H](NC(=O)COc3ccccc3)C(=O)N2C1C(=O)OCc1ccccc1` (stereo partly drawn), with -3.7% (inactive); and `COc1cccc(OC)c1OCCN1CCN(C(=O)c2ccco2)CC1`, with 73.2% (active); and `COc1cc(OC)c(C(=O)NNC(=O)c2ccc(NS(=O)(=O)c3cccs3)cc2)cc1OC`, with 2.22% (inactive). As to `CCOc1ccc(NC(=O)CN2CCN(CC(=O)Nc3ccc(OC)cc3)CC2)cc1`, the max activation was 10.4% (inactive) and 34.5% (active). Under `Nc1nc(/C(=C/CC(=O)O)C(=O)N[C@@H]2C(=O)N3C(C(=O)O)=CCS[C@H]23)cs1` stands 4.45% (inactive). For the molecule `Cc1cccc(NC(=O)c2nc[nH]c2C(=O)NCC(=O)OCc2ccccc2)c1`, the max activation was 74.4% (active). Under `Cc1ccc(C(=O)Nc2ccc(OCc3cc(=O)n4c5c(sc4n3)CCCC5)cc2)cc1` stands -4.47% (inactive); under `Cc1ccc(NS(=O)(=O)c2ccc3c(c2)CC(=O)N3)cc1Cl`, -10.2% (inactive); under `COc1cc(OC)cc(C(=O)NCC(=O)N2CCCCCCC2)c1`, -0.951% (inactive). Regarding `CCOc1ccc(-c2cc3c(=O)n(CC(=O)NCc4ccc(OC)cc4)ccn3n2)cc1`, the max activation is -2.91% (inactive). Then `CCn1c(C)c(C)c2cc(C(=O)N3CCN(c4cccc(C)c4C)CC3)ccc21`, with 5.02% (inactive) and 95.9% (active); and `COc1ccc(CCNC(=O)c2cc(=O)c3c(C)cc(C)cc3o2)cc1OC`, with 21.9% (inactive); and `COc1cc(Nc2nc(-c3ccc(OC)c(OC)c3)nc3ccccc23)cc(OC)c1`, with -6.69% (inactive). Under `CC(C)(C)OC(=O)CNC(=O)c1[nH]cnc1C(=O)N[C@@H](CCCCN)C(=O)OC(C)(C)C` stands 0% (inactive); under `O=C(CSc1ncc(S(=O)(=O)c2ccc(Br)cc2)c(=O)[nH]1)Nc1ccc2c(c1)OCCO2`, 0.197% (inactive); under `COC(=O)c1c(NC(=O)C(C)Oc2ccc(Cl)c(C)c2)sc(C)c1C` (stereo not drawn), -8.23% (inactive). Regarding `CCCC(=O)Nc1ccc2oc(-c3ccc(O)c(Br)c3)nc2c1`, the max activation was 6.09% (inactive). Under `C=CCc1ccc(OCC(O)CN2CCN(Cc3ccccc3)CC2)c(OC)c1` (stereo not drawn) stands -9.27% (inactive); under `COc1cc(-c2nnc(NC(=O)CS(=O)(=O)c3ccc(Cl)cc3)o2)cc(OC)c1OC`, -1.85% (inactive); under `CCc1ccc(S(=O)(=O)Nc2cc3c(cc2N2CCCCC2)n(C)c(=O)c(=O)n3C)cc1`, 33.6% (active).

Consider `Cc1cc(OCC(=O)NCC(O)c2ccccc2)c2c(C)c(C)c(=O)oc2c1` (stereo not drawn), for which the max activation was 2.59% (inactive). As to `CCC(=O)N1CCC(C(N)=O)(N2CCCCC2)CC1`, the max activation is 1.17% (inactive).

For the molecule `CN(C)CCc1c[nH]c2ccc(Cn3cncn3)cc12`, the max activation was -8.71% (inactive). Under `CC1=C(/C=C/C(C)=C/C=C/C(C)=C/C=C/C=C(C)/C=C/C=C(C)/C=C/C2=C(C)CCCC2(C)C)C(C)(C)CCC1` stands -12.4% (inactive); under `Cc1ccc(OC(=O)CSc2nnc(-c3cccs3)o2)cc1`, 7.3% (inactive).
